Assay results reported in PubChem BioAssay (NCI).
Compounds without any hit were thinned out: in the full panel of roughly 79,000, 15% have a hit. Values without a mark were called inactive. Activity calls are given as the source filed them. Rule as the data show it: active = growth inhibition above about 70%; inactive = the rest.

How the values were obtained:
[1] = NCI Yeast Anticancer Drug Screen. Data for the rad50 strain (AID 155);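 also: 0% = growth of vehicle-only cultures of the same strain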; conditions: S. cerevisiae rad50 strain growth inhibition; at 50.0 µM; stronger effect = higher value
Outline: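 Genetically altered yeast (DNA repair pathway); compound treatment; growth inhibition vs vehicle ctrl.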

[2] = NCI Yeast Anticancer Drug Screen. Data for the mec2-1 strain (AID 157); conditions: S. cerevisiae mec2-1 strain, at 50.0 µM, stronger effect = higher value
Outline: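 Strain: mec2-1 (DNA repair/cell cycle alteration). Compound exposure, then growth measured; inhibition expressed relative to vehicle.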

[3] = NCI Yeast Anticancer Drug Screen. Data for the sgs1 mgt1 strain (AID 161);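 also: 0% = growth of cultures given vehicle only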; conditions: S. cerevisiae sgs1 mgt1 strain, at 50.0 µM, stronger effect = higher value
Outline: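 Genetically altered yeast, compound exposure, growth inhibition relative to vehicle.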

[4] = NCI Yeast Anticancer Drug Screen. Data for the cln2 rad14 strain (AID 165);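 also: 0% = growth equal to vehicle treated cultures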; conditions: S. cerevisiae cln2 rad14 strain, at 50.0 µM, stronger effect = higher value
Outline: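 Compounds are applied to the cln2 rad14 yeast strain, and growth is then compared with that of vehicle-treated cultures to give inhibition.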

[5] = NCI Yeast Anticancer Drug Screen. Data for the bub3 strain (AID 167); conditions: S. cerevisiae bub3 mutant strain, at 50.0 µM, stronger effect = higher value
Outline: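 Yeast carrying a defined mutation is treated with each compound, and growth is compared with that of vehicle-exposed cells to give inhibition.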

[6] = NCI Yeast Anticancer Drug Screen. Data for the mlh1 rad18 strain (AID 175); conditions: S. cerevisiae mlh1 rad18 strain growth inhibition; at 50.0 µM; stronger effect = higher value
Outline: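 Read-out is yeast growth inhibition, calculated against vehicle-only controls. The compound was applied to a strain engineered with DNA damage repair alterations.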

SMILES | growth inhibition [1] | growth inhibition [2] | growth inhibition [3] | growth inhibition [4] | growth inhibition [5] | growth inhibition [6]
O=C(NC1c2ccccc2CCc2ccccc21)C(F)(F)F | 27.7% | -7.75% | 14.5% | 3.05% | 15.3% | 22.6%
CCN(CC)CCOC(=O)C1c2ccccc2Oc2ccccc21 | 25.2% | -31.5% | 9.1% | 13.9% | 21.4% | 15.3%
COc1ccc(NC(=O)Oc2cccc(NC(C)=O)c2)c(OC)c1 | 13.8% | 8.7% | 10.1% | 4.35% | 12.4% | 8.65%
O=[N+]([O-])c1cc(/C=N\NS(=O)(=O)c2ccc(Cl)cc2)c(O)c([N+](=O)[O-])c1 | 26.9% | 7.2% | 3.9% | -1.35% | 8.75% | 8.6%
O=C(CN1CCN(c2ccccc2)CC1)n1nnc2ccccc21 | -9.4% | -3.9% | -3.6% | -13.8% | -31.5% | -6%
CCOC(=O)N1N(C(=O)c2ccccc2)C(=O)CC1(C)C | -3.15% | 8.2% | 1.5% | -16.1% | -6.8% | -24.2%
N#CCCC(=O)c1ccc[nH]1 | 6.6% | 10.8% | 2.2% | 5.8% | 1.3% | 8.4%
O=C(O)c1ccccc1SC1OC(=O)c2ccccc21 (stereo not given) | -0.45% | -8.75% | 2.35% | -58.7% | 2.75% | -1.45%
COC(=O)c1cc(O)c(C(=O)OC)s1 | 3.05% | -9.75% | -0.55% | -27.9% | 14.8% | 11.2%
CCN(CC)Cc1cc(Nc2ccnc3ccc4nn(C)nc4c23)ccc1O | -16.4% | -19.4% | -28.1% | 4.45% | 6.65% | -1.75%
O=C(C1OC1c1ccccc1)C1OC1c1ccccc1 (stereo not given) | -6.05% | 10.2% | 9.55% | -12.4% | 62.1% | 37%
CN(C)c1ccc(/C=N/NS(=O)(=O)c2ccc(N)cc2)cc1 | -4.4% | -9.95% | 18.8% | -3.45% | -32.2% | -12.6%
COc1ccccc1-n1c(NN)nc2ccc(Br)cc2c1=O | 55.6% | 13.4% | 27.4% | 13.2% | 27.2% | -12.4%
O=S(c1ccc(O)cc1)c1ccc(O)cc1 | -24.2% | -4.95% | 0.55% | 1.35% | -1.1% | -2.35%
Cc1cc(S(=O)(=O)Nc2nc(N)nc(N3CCOCC3)n2)c(SCC(=O)O)cc1Cl | 5.75% | 19.4% | 15.2% | 12.9% | 6.25% | 18.2%
CCc1ccccc1N1C(=O)C(=O)C(c2nc3ccccc3s2)C(=O)C1=O | 12.7% | 5.05% | 17.2% | 15.5% | 2.3% | 10.3%
C=CC(C)n1cnc2c1c(=O)n(C)c(=O)n2C (stereo not given) | -5.1% | -9.35% | -11.2% | -35% | -5.4% | 2.8%
Nc1cccc(S(=O)(=O)Nc2ccccc2)c1 | 19.6% | 25.6% | 1.55% | -6.6% | 0.65% | 10%
C#CCNC(=O)ON1C(=O)CCC1=O | -5.25% | -8.4% | -25.7% | -12.4% | -16.9% | -28.9%
CC1=Cc2cc3[n-]c(cc4nc(cc5[n-]c(cc1n2)c(C)c5CCC(=O)O)C(CCC(=O)O)=C4C)cc3C.[Cu+2] | 0.9% | -0.9% | 10.3% | -49.5% | 15.2% | -0.5%

SMILES | growth inhibition [1] | growth inhibition [2] | growth inhibition [3] | growth inhibition [4] | growth inhibition [5] | growth inhibition [6]
CCOc1c2ccsc2c(OCC)c2ccsc12 | -14.9% | -25.8% | -10.2% | 6.05% | -5.15% | -35.8%
CC(CCC(=O)O)(CCC(=O)O)C(=O)O | 4.2% | 3.85% | -0.8% | -15.6% | 3.7% | -1.9%
Cc1nc(C#N)c(=N)n(CCCO)c1-c1ccccc1 | 7.2% | -8.45% | 10.3% | -28.5% | 16.4% | 5.15%
COc1ccc(-c2coc3c4c(c(CC=C(C)C)c(O)c3c2=O)OC(C)(C)C=C4)cc1OC | 29.9% | 13.8% | 10.9% | 37.7% | 4.1% | 16.8%
CC1OC(OCC2OC(Oc3c(-c4ccc(O)cc4)oc4cc(O)cc(O)c4c3=O)C(OC3OC(C)C(O)C(O)C3O)C(O)C2O)C(O)C(O)C1O (stereo not given) | -13.7% | -21.2% | -2.2% | 2.75% | -2.9% | 5.6%
NC1=C(Br)C(=O)c2[nH]c(=O)[nH]c(=O)c2C1=O | 18.8% | 7.6% | 24.4% | -4% | 7.15% | 20.6%
CC1(O)CCC2(CCC(C)(O)CC2=O)C(=O)C1 (stereo not given) | -7.85% | -9.75% | -0.45% | -2.35% | -12.6% | -14.7%
CCC(CC)C(=O)NC(=O)NC(N)=O | 2.7% | 1.4% | 3.35% | -4.7% | 6.55% | -3.55%
O=Cc1cc2c(cc1Br)OCO2 | 39.7% | 16.1% | 22.3% | 10.2% | -25.6% | 8.3%
O=C(CCCC(=O)Nc1cccc([N+](=O)[O-])c1)CC(=O)c1ccc([N+](=O)[O-])cc1 | -2.7% | -1.25% | -8.2% | -4.15% | -14.6% | 8%
O=C1c2cc([N+](=O)[O-])ccc2-c2c(I)cccc21 | 4.25% | 2.7% | -5.35% | 5.75% | -9.25% | -6.45%
Cc1ccc2nc(Nc3ccc(Cl)cc3)cc(C(O)C3CCCCN3)c2c1 (stereo not given) | 99.5% (active) | 99.8% (active) | 99.7% (active) | 99.2% (active) | 88.8% (active) | 99.5% (active)
Cc1cc(C)c(S(=O)(=O)ONC(=O)OC(C)(C)C)c(C)c1 | 11.8% | -3.9% | -4% | 4.9% | 11.2% | -8.1%
COc1nc(SC)nc2c1cnn2C1OC(C(O)CO)C(OC)C1O (stereo not given) | 4.85% | -1.7% | 3.35% | 9.95% | -4.6% | 16.3%
Cc1cc2nc(-c3ccccn3)c(-c3ccccn3)nc2cc1C | 2.05% | -18.9% | 6.9% | 20.1% | -7.75% | 21.4%
CCCCCCCCCCCCCCCCSc1ccc(S(=O)(=O)N(C)C)cc1N | -16.3% | -36.8% | 3.15% | 10% | 0.75% | 11.9%
CN(C)NC1=C([N+](=O)[O-])C=NN(c2ccccc2)C1 | 15% | -1.15% | 13.4% | 19.4% | 22.1% | 51.6%
O=C(N/N=C\c1ccc([N+](=O)[O-])cc1)Nc1cccc2ccccc12 | -49% | 13.3% | -42.4% | -14.4% | -1% | -41.8%
Cc1ccc(N2CCN(CCC(=O)O)CC2)cc1 | -1.15% | 8.8% | 0.75% | -3.85% | -41.6% | 22.4%
O=C(c1ccccc1)c1ccc2ccc(F)cc2c1C(=O)O | -4% | 17.9% | 2.05% | -17.9% | 16.6% | -7.7%
